Compound activity as filed in PubChem BioAssay.
Pf growth 48h = Primary qHTS for delayed death inhibitors of the malarial parasite plastid, 48 hour incubation | P. falciparum luciferase growth in erythrocytes, 48 h | Potency, µM (series often up to 28.7 µM), for inactives: top-dose activity change, negative = inhibition, most hits filed as inhibitors | hit rate 5.9% among 310,000 | AID 504832, 2011; also: potency is read from the fitted curve at half-maximal effect
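Firefly luciferase activity from engineered P. falciparum reports growth; inhibitors lower the luminescent signal. Cultures contained 2% hematocrit erythrocytes at 0.1% final parasitemia.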
Lassa entry inh = qHTS for Inhibitors of binding or entry into cells for Lassa Virus | Lassa virus pseudotype entry inhibition, cell reporter | AID 540256, 2011 | Potency, µM (series often up to 37.9 µM), inactives show top-dose activity change, negative = inhibition, actives largely listed as inhibitors | hit rate 1.2% among 300,000; calls by dose curve; tested in HEK293 cells; also: potency is read from the fitted curve at half-maximal effect; nearly all actives have a fitted effect of over 50% in size
HCMV inh = qHTS Assay for inhibitors of the human cytomegalovirus (HCMV) | AID 1259415, 2018 | hit rate 4.5% among 410,000 | HFF cells, HCMV-luciferase reporter, 72 h; stronger effect = lower value | activity change, negative = inhibition, % at 57.5 µM; in the data active = activity change below about -60%; inconclusive = no clear call, values can overlap the other calls; inactive = above about -39%
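After 16 h attachment at 37C, HFF cells received test compound and HCMV-luciferase (1 PFU/cell); reporter luminescence read 72 h later, data normalized against buffer-only and known inhibitor Salinomycin.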
Pf growth 96h = Primary qHTS for delayed death inhibitors of the malarial parasite plastid, 96 hour incubation. P. falciparum luciferase reporter growth, 96 h. hit rate 6.9% among 320,000. Potency, µM (highest dose often 28.7 µM), for inactives: top-dose activity change, negative = inhibition, usual class: inhibitors. AID 504834, 2011; also: potency is read from the fitted curve at half-maximal effect
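Luminescence readout: decreased luciferase signal marks inhibited growth of reporter-expressing P. falciparum in infected red cells (2% hematocrit, 0.05% parasitemia final), exposed to compound two generations (96 h, 37 C, 5% CO2).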
HCV inh = qHTS Assay for Inhibitors of Hepatitis C Virus (HCV); AID 651820, 2012; Potency, µM (highest dose often 41.8 µM), without a hit: at the top dose activity change, negative = inhibition, usual class: inhibitors; Huh7.5.1 HCVcc-Cre infection, luciferase reporter, 44 h; hit rate 3.4% among 340,000; also: potency is read from the fitted curve at half-maximal effect
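Whole-lifecycle infectious HCVcc-Cre system; cells 1,000/well, compound then virus (~0.5 moi) added 4 h after plating, 44 h culture. Luciferase read 15 sec following 15 min substrate incubation, room temp.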
MARV entry inh = qHTS for inhibitors of binding or entry into cells for Marburg Virus. Potency, µM (highest dose often 37.8 µM), for the others: top-dose activity change, negative = inhibition, hits mostly inhibitors. hit rate 1.8% among 300,000. Marburg virus pseudotyped entry inhibition, cell reporter; calls by dose curve; tested in HEK293 cells; also: potency is read from the fitted curve at half-maximal effect
Numbers without * were called inactive; ? = inconclusive; / = not tested or not shown; [ ] = remark or other dose. This is a sample that favours compounds with a hit; in the whole collection about 14% have one here. Unless noted, calls follow the shape of the dose curve; as a rule, active = well fitted inhibition curve with a large enough effect; inconclusive = small, poorly fitted or top-dose-only effect, or another doubt; inactive = no such curve, though single readings can be large or run the other way. % is scaled to controls: 0 for no effect and ±100 for the full control effect.

SMILES	Pf growth 48h	Lassa entry inh	HCMV inh	Pf growth 96h	HCV inh	MARV entry inh
O=C1CN(C(=O)Cc2ccccc2)C(c2ccc(F)cc2)c2cc(Br)ccc2N1 (stereo not drawn)	/	?	15	/	/	10µM*
Cc1noc(/C=C/N(C)C)c1S(=O)(=O)N1CCN(c2ccccc2)CC1	/	/	-86*	9%	?	/
Cc1ccc(C)c(N2CCN(C(=O)CCS(=O)(=O)c3ccc4c(c3)NC(=O)CO4)CC2)c1	?	/	-73*	3%	?	/
COc1ccc(-c2nc3c(c(=O)c4ccccc4n3C)c(=O)n2Cc2ccccc2)cc1	-20%	8%	?	2.9µM*	?	6%
CCCc1nc2ccccc2c(=O)n1CC(=O)c1ccccc1	5%	/	-24	23%	-1%	/
Clc1ccc(/C(Cc2nc3ccccc3[nH]2)=N\Nc2ccccc2)cc1	?	?	-32	?	11µM*	?
COC1=C(C(=O)c2ccccc2)C(=O)[C@@]2(CC=C(C)C)C[C@@H]([S+](=O)([O-])c3ccccc3)C(C)(C)[C@@]1(CC=C(C)C)C2=O	/	?	/	/	/	-17%[14.2 µM]
CCn1c(=O)cc(SCC(=O)NCc2ccc(C)cc2)c2ccccc21	8%	-14%[46.1 µM]	9	-5%	-26%	-2%[46.1 µM]
O=C(CN1C(=O)/C(=C/c2ccccc2F)Sc2ccccc21)NCCCN1CCOCC1	-9%	/	?	-59%	?	/
CCCCCCOc1ccc(/C=C/C(=O)Nc2sc3c(c2C(=O)OC)CCC3)cc1OC	/	20%[46.1 µM]	-107*	/	/	/
COc1cc(NC(=O)CSc2nc3cc(C)ccc3cc2C)c(C(=O)O)cc1OC	14%	11%	-15	9.3µM*	9%	0%
C=CCNC(=S)N1CCN(c2cc3c(cc2F)c(=O)c(C(=O)O)cn3CC)CC1	?	15%	-18	2.3µM*	-2%	17%[46.1 µM]
CC(C)NC(=O)C1(C)CCN1Cc1ccc(C(F)(F)F)cc1 (stereo not drawn)	/	/	-10	/	/	/
O=C(Cc1cccs1)N1CCN(c2nc(-c3ccc(Cl)cc3)cs2)CC1	-16%	-25%	-108*	106%	?	?
COCCCN(C(=O)CSc1nc2ccccc2c(=O)n1C)c1c(N)n(Cc2ccccc2)c(=O)[nH]c1=O	/	0%	-8	/	-20%	15%
Cc1sc(NC(=S)NC(=O)c2ccccc2)c(C#N)c1C	/	0%	3	/	1%	?
O=C(Nc1ccc(Br)cc1)c1cc(Br)cc(Br)c1O	?	/	-99*	-12%	/	/
CCCc1nc(NCCCOCC)c2nnn(Cc3ccccc3)c2n1	5%	/	-20	12µM*	2%	/
CCCCCNCC(=O)Nc1cccc(C(=O)Nc2cccc(C(F)(F)F)c2)c1	4.7µM*	?	-29	3.3µM*	?	?
Cc1[nH]n(C(N)=S)c(=O)c1N=Nc1ccc2ccccc2c1	28%	-2%	-6	4.7µM*	7%	?
O=C(Nc1ccccc1C(=O)N1CCCCCC1)c1cccc(S(=O)(=O)N2CCOCC2)c1	12µM*	5%	-13	?	0%	-8%
Cc1c(C(=O)OC2CCC(C)CC2)[nH]c2c1C(=O)CC(c1ccccc1Cl)C2 (stereo not drawn)	/	3%[46.1 µM]	-28	/	/	-19%[46.1 µM]
COc1ccc(NC(=O)CN(Cc2ccccc2)Cc2ccccc2)cc1S(N)(=O)=O	?	0%	-62*	?	21%	-8%
S=C(SCc1c(Cl)cccc1Cl)N1CCSCC1	/	/	87	/	/	/
COc1ccc(C2C=C(C)Nc3ncnn32)cc1 (stereo not drawn)	/	/	27	/	2%	/
SMILES	Pf growth 48h	Lassa entry inh	HCMV inh	Pf growth 96h	HCV inh	MARV entry inh
CCCN(CCC)C(=O)Cn1c(=O)n(-c2cccc(C(F)(F)F)c2)c(=O)c2c(C)c(C)sc21	/	-1%[46.1 µM]	-2	/	/	-16%[46.1 µM]
CC(=O)N(/N=C/c1cccc(C)c1)c1nc(-c2ccc(Br)cc2)cs1	?	?	19	12µM*	9%	?
COc1ccc(/C=C(\C#N)c2nc(-c3cc4ccccc4oc3=O)cs2)cc1OC	/	0%[46.1 µM]	13	/	/	/
CCCNC(=O)CSc1nc(-c2ccc(OC)cc2)cc(C(F)(F)F)n1	/	-22%[46.1 µM]	-24	/	/	/
COc1cc(NC(=O)COc2cccc(OC)c2)cc(OC)c1	9%	9%	19	5.2µM*	-21%	2%
COc1ccc(C(=O)NCC(c2ccc(N(C)C)cc2)N2CCOCC2)cc1 (stereo not drawn)	/	3%[46.1 µM]	-77*	/	/	/
COc1ccc(N2C(=O)C3CCCN3C2c2ccccc2OC)cc1 (stereo not drawn)	/	/	-12	?	7%	/
CC1CCCC(NC(=O)c2cc(S(=O)(=O)N3CCCCC3)c[nH]2)C1C (stereo not drawn)	/	/	79	/	/	/
CCC(=O)OC1(C(C)=O)CCC2C3CCC4=CC(=O)CCC4(C)C3CCC21C (stereo not drawn)	/	?	-11	/	-16%	?
O=C(NCc1ccc(Cl)nc1)c1ccc2nc([C@@H]3O[C@H](CO)[C@H](O)[C@H](O)[C@H]3O)[nH]c2c1	/	/	-3	/	/	/
Nc1ccc(-c2cc(N)n(-c3ccccc3)n2)cc1	6.6µM*	-2%	66	/	1%	?
NC(=S)n1[nH]c(-c2ccc([N+](=O)[O-])cc2)c(N=Nc2cccc([N+](=O)[O-])c2)c1=O	?	?	-72*	4%	10µM*	?
O=C1CC(N2CCN(c3ccc(F)cc3)CC2)C(=O)N1Cc1cccs1 (stereo not drawn)	?	2%	3	/	-4%	12%
O=S1(=O)N[C@H](Cc2ccccc2)COc2cccc(N3CCSCC3)c21	/	/	-5	/	/	/
CCCCOc1cccc(-c2cc(C(=O)NNC(=S)NCC)c3ccccc3n2)c1	/	30%[14.3 µM]	-7	12µM*	/	-9%
CC(=O)NCC1COc2ccccc2O1 (stereo not drawn)	8%	/	2	0%	16%	/
O=C(CCS(=O)(=O)c1ccccc1)Nc1cccc(-c2nc3ccccc3s2)c1	42%	?	34	-11%	?	?
CCN(CC)CCCn1c(C)cc2c(c1=O)[C@H](c1ccc(OC)c(OC)c1OC)C(C#N)=C(N)O2	/	/	/	/	/	9%
COc1cccc(NC(=O)CN(C)C(=O)c2ccc(-c3cccc(C(F)(F)F)c3)o2)c1	0.33µM*	-1%	-7	0.26µM*	?	0%
Fc1ccc(-c2nnn(Cc3ccccc3Cl)n2)cc1	29%	?	5	21%	2µM*	?
COc1ccc(C(CNC(=O)/C=C/c2c(Cl)nc3ccccn23)N(C)C)cc1 (stereo not drawn)	-18%	4%	-22	?	?	?
